SKKanGAS inh – inhibitors of SKKanGAS S. pyogenes growth in kanamycin (SK-promoter or general growth effect); BacTiter-Glo, 6 h; inhibition, % at 7.5 µM; 300,000 tested, 1.3% active; AID 1662;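 active = mean replicate score, as percent of positive control median, at least 50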;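 note: strain carries kanamycin resistance gene driven by streptokinase promoter and grows in 40 µg/ml kanamycin; loss of luminescence reflects streptokinase promoter inhibition or plain growth inhibition; 0% = median of DMSO wells and 100% = positive control at its reference dose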
TIM10 inh – inhibits growth of TIM10 yeast strain; S. cerevisiae TIM10 strain growth, BacTiter-Glo luminescence, 24 h; inhibition, % at 10 µM; 330,000 tested, 1.4% active;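 active = inhibition of 40% or more at the single tested concentration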;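 note: wild-type TIM10 isogenic control strain grown at permissive 25 °C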
PfHsp90 set2 – growth inhibition of yeast expressing Plasmodium Hsp90; S. cerevisiae expressing PfHsp90, BacTiter-Glo ATP, 48 h; yeast lacking PDR1 and PDR3 efflux regulators; inhibition, % at 9.4 µM; 310,000 tested, 0.32% active; AID 504621;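 active = every replicate shows inhibition above about 80%, whatever the replicate mean, limit read from the data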;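 note: 0% = DMSO neutral controls and 100% = 20 µM radicicol positive controls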
EBI2 antag – EBI2 (human) antagonism; P32249; 360,000 tested, 0.81% active; AID 651636; EBI2 beta-arrestin recruitment, luminescence, 7a,25-OHC stimulated; inhibition, % at 5 µM; in the data active = inhibition above about 38%;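 note: enzyme fragment complementation signal reports receptor beta-arrestin coupling in cells; 0% = agonist plus DMSO wells and 100% = wells without agonist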
Target sequence (P32249 whole entry, looked up, the tested form may be a part): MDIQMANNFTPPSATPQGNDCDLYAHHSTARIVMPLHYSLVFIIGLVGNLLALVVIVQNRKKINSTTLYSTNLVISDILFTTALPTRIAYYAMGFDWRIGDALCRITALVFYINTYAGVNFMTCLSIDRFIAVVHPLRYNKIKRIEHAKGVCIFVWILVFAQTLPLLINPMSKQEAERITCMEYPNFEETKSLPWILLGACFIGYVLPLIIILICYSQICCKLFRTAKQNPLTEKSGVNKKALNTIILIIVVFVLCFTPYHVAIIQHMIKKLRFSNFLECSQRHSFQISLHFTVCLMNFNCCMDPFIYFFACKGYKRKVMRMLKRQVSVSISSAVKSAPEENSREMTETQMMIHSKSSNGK
tim10-1 inh – inhibits growth of tim10-1 mutant yeast; S. cerevisiae tim10-1 ts strain growth, BacTiter-Glo, 24 h; inhibition, % at 20 µM; 330,000 tested, 2.2% active; AID 463190;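 active = inhibition of at least 40%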;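 note: mutant grown at 25 °C; 0% = DMSO wells with yeast and 100% = wells holding no yeast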
tim23-1 inh – growth inhibitors of tim23-1 mutant yeast | inhibition, % at 20 µM | AID 463212 | 330,000 tested, 1.3% active | S. cerevisiae tim23-1 growth, BacTiter-Glo luminescence, 24 h;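 active = growth inhibition of the mutant yeast at or above 50%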;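 note: temperature-sensitive mutant grown at 25 °C; plate controls were DMSO-treated mutant yeast for no effect and medium wells lacking yeast for full effect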
tim10-1 conf – tim10-1 yeast growth inhibition, confirmed; shares compounds with tim10-1 inh; S. cerevisiae tim10-1 ts strain growth, BacTiter-Glo, 24 h; inhibition, % at 20 µM; 7,400 tested, 56% active; AID 463213;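 active = inhibition of yeast growth at or above a set limit in either of two repeat tests at 20 µM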;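 note: tim10-1 mutant grown at permissive 25 °C to find synthetic lethal compounds; 0% = DMSO yeast wells and 100% = medium wells without yeast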
The depositor's hits bear a star; ? = inconclusive; nt = no result given. Hits are enriched below; roughly 4.7% of the tested compounds scored in any of these assays.

SMILES	SKKanGAS inh	TIM10 inh	PfHsp90 set2	EBI2 antag	tim10-1 inh	tim23-1 inh	tim10-1 conf
Cc1nc([N+](=O)[O-])c(Br)n1CC(=O)c1ccc(Cl)cc1	-5.9	38.7	nt	1.0	43.4*	30.8	38.0*
CCCCCCC1CC(CSc2ncn[nH]2)OC1=O (centres undefined)	-16.4	-6.6	10.4	4.6	19.0	25.6	nt
COc1ccc([C@H]2[C@H](C(=O)C(C)(C)C)N3N=Cc4ccccc4C3C23C(=O)OC(C)(C)OC3=O)cc1 (some centres undefined)	2.6	9.7	5.1	0.3	35.0	15.0	nt
CC1CC(C)CN(C(=O)Cn2cc(C=O)c3ccccc32)C1 (centres undefined)	-3.4	-5.5	-6.5	-0.3	13.0	20.8	nt
Oc1[nH]c2c(Cl)cc(Cl)cc2c1N=NC(=S)NCC1CCCO1 (centres undefined)	95.4*	25.0	-28.3	29.1	46.3*	32.3	20.4
O=C(Nc1ccc(Cl)cc1)C1=Cc2cc(Cl)ccc2OC1	4.3	4.2	-17.4	4.9	21.6	4.7	nt
COc1cc2c(cc1NC(=O)CSc1nc3ccccc3[nH]1)oc1ccccc12	5.9	22.5	-30.4	26.6	41.1*	34.0	-7.5
CCCCCCCCCCOC(=O)Cn1c(COc2ccccc2OC)[n+](C)c2ccccc21	75.2*	33.4	-30.8	-12.0	45.7*	22.7	64.5*
COc1cc(/C=C/C(=O)OC(C)C(=O)c2ccccc2)cc(OC)c1OC (centres undefined)	-0.4	-3.5	nt	4.1	13.5	18.9	nt
O=[N+]([O-])c1cc(/C=N/O)ccc1Oc1cccc(Cl)c1	-10.6	26.1	-1.2	-5.7	60.5*	40.7	55.0*
Cc1ccc(C(=O)N/N=C/c2cccc(OC(=O)/C=C/c3ccco3)c2)cn1	10.3	6.3	13.3	-9.3	18.0	14.5	nt
CC(C)C(=O)N1CCN(c2ccccc2NC(=O)c2ccco2)CC1	-1.3	-2.4	-5.0	-8.4	23.5	21.9	nt
CCOC(=O)C[C@@H]1OC[C@H](Cc2ccccc2)N1S(=O)(=O)c1ccc(C)cc1	nt	nt	nt	12.0	nt	nt	nt
CC(C)(C)C(=O)CSc1ccc(S(=O)(=O)N2CCN(Cc3ccccc3)CC2)cn1	nt	24.4	-0.5	-1.9	41.9*	38.7	35.7*
CC(C)(C)c1ccc(NC(=O)CNC2CCCc3ccccc32)cc1 (centres undefined)	-10.8	22.3	21.2	-15.0	41.7*	6.6	16.0
Cc1ccsc1C(=O)N1CCC1(C)C(=O)NS(=O)(=O)c1ccccc1 (centres undefined)	nt	nt	nt	-3.2	nt	nt	nt
O=c1c2c3c(sc2ncn1/N=C/c1cccnc1)CCCC3	-3.1	20.1	-11.9	-2.3	38.6	44.1	nt
CC1(C(=O)Nc2cccc3cccnc23)CCN1Cc1ccccc1OC(F)F (centres undefined)	nt	nt	nt	17.5	nt	nt	nt
Clc1ccc(Cn2c(-c3cccnc3Cl)nc3ccccc32)c(Cl)c1	1.9	21.9	9.6	10.0	42.0*	22.2	11.7
COc1ccccc1N/C(=N/S(=O)(=O)c1ccc(Cl)cc1)c1ccccc1	-1.9	26.3	-8.6	-1.3	40.6*	36.8	27.6
CCCn1nc(NS(C)(=O)=O)c2cc3cccc(C)c3nc21	-1.9	27.3	nt	-13.4	42.4*	34.1	35.0*
Cc1c(C(=O)N2CCN(Cc3ccc4c(c3)OCO4)CC2)sc2ncnc(N3CCN(c4ccccc4)CC3)c12	18.9	21.0	10.5	14.4	47.9*	24.3	7.4
Cc1cc(C(=O)Nc2sc(C)c(C)c2C#N)no1	3.7	11.3	-4.6	-1.7	42.9*	27.3	19.7
Cc1cccc(OCC(=O)Nc2nccs2)c1C	12.0	21.0	-9.1	0.9	42.4*	23.8	25.2
O=C1OCCN1C(=O)[C@H]1[C@H](c2ccccc2)C(c2ccccc2)=NN1c1ccc(Br)cc1	nt	11.5	0.4	10.0	26.4	42.0	nt
SMILES	SKKanGAS inh	TIM10 inh	PfHsp90 set2	EBI2 antag	tim10-1 inh	tim23-1 inh	tim10-1 conf
COc1ccc(-n2c(SCC(=O)Nc3cc(C)on3)nc3c(c2=O)SC(C)C3)cc1 (centres undefined)	nt	nt	nt	-11.5	nt	nt	nt
CCCCCCCSc1nsc(N)n1	-8.9	23.8	nt	-18.8	45.4*	43.3	20.6
Cc1cc(C)c(C#N)c(N2CCOCC2)n1	-6.9	-0.5	9.4	-2.7	-12.1	1.8	nt
Cc1cc(C)nc(N2CCCC(C(=O)Nc3cc(F)ccc3C)C2)n1 (centres undefined)	-3.5	11.2	nt	6.9	30.6	13.4	nt
CC1CC(C)CN(S(=O)(=O)N2CCC(C(=O)NCCc3ccccc3)CC2)C1 (centres undefined)	-2.5	15.8	13.9	3.6	18.2	14.1	nt
COc1ccc(OC)c(NC(=S)NCc2cccnc2)c1	2.2	-9.6	-4.5	-16.7	15.4	1.4	nt
CCCC1=Nc2cc(C(=O)N3CCN(c4ccccn4)CC3)ccc2Sc2ccc(C)cc21	47.7	23.5	-18.8	1.7	17.3	17.0	nt
c1csc(-c2nnc(Cc3cccc4ccccc34)o2)c1	8.8	5.5	nt	3.7	45.2*	25.7	22.5
CC(C)c1cccc(C2=CC(=O)C[C@H](c3ccc(F)cc3)C2)c1	nt	7.7	-48.9	18.1	1.0	33.9	nt
Cc1cc(NS(=O)(=O)c2ccccc2)c([N+](=O)[O-])cc1C	-4.4	25.4	-1.9	5.6	41.3*	43.8	24.9
Cc1c(Br)c([N+](=O)[O-])nn1C(C)C(=O)N1CCc2ccccc2C1 (centres undefined)	-13.9	11.2	20.8	-0.5	32.2	27.3	nt
CCN(CC)c1ccc(C(NC(=O)C(C)C)c2ccc3cccnc3c2O)cc1 (centres undefined)	nt	nt	nt	-2.5	nt	nt	nt
CCc1ccc(/C=c2\s/c(=C\C(=O)C(C)(C)C)[nH]c2=O)cc1	102.3*	31.8	-51.9	16.1	52.9*	49.6	43.5*
N/C(=N\OC(=O)c1cccc(Br)c1)c1ccncc1	-3.9	10.7	10.0	-18.1	40.6*	11.7	34.6*
COc1ccc(NC(=O)CN(c2ccc(C)cc2)S(=O)(=O)c2c(C)nn(C)c2C)cc1	0.1	9.5	26.3	-4.1	28.6	15.3	nt
CN(CC(=O)Nc1ccc(Cl)cc1)CC(=O)Nc1sc2c(c1C(N)=O)CCC2	nt	nt	nt	22.0	nt	nt	nt
C=C1CCC[C@]2(C)C[C@H]3OC(=O)C(CNCCN(CC)CC)[C@H]3CC12 (some centres undefined)	-3.2	17.9	-3.2	-3.8	52.4*	30.4	48.2*
CC1CCCC2(C1)NC(=S)N(c1ccccc1)N2 (centres undefined)	-0.1	-2.6	10.9	-9.4	55.1*	-3.3	-33.5
CC1CCN(c2ccccc2NC(=O)c2ccc([N+](=O)[O-])o2)CC1	-9.2	-5.6	-9.9	6.6	15.9	-13.4	nt
CN(C(=O)Cc1c(C(=O)O)n(C)c2ccccc12)c1ccc(F)cc1	?	12.6	-7.7	-8.7	1.7	3.8	nt
N#Cc1cc([N+](=O)[O-])ccc1NC(=O)COC(=O)CCC1CCCCC1	-3.3	16.6	nt	nt	45.3*	33.2	37.0*
